Where “and” joins values, the source holds several entries; their conditions need not be identical. Identical values can stand only once. Records with an inconclusive call do not appear. A call without a number means that no potency is given here. Calls of active or inactive are those of the source. Unless noted, calls follow the shape of the full dose curve.
Tests used:
[1] = Cell Viability - MRC5 (AID 434); conditions: MRC5 lung fibroblast viability, qHTS;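 also: potency is read from the fitted curve at half-maximal effect; potency reflects cytotoxicity seen as loss of intracellular ATP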
Procedure, shortened: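 qHTS cytotoxicity in human lung fibroblast MRC5 cells; 40 hr treatment, 37 °C; cellular ATP by luciferase luminescence; DMSO = 0%, 100 uM tamoxifen = 100% inhibition; Hill-fit AC50.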

[2] = Cell Viability - N2a (AID 540; active = well fitted curve in the direction sought with a large enough effect; an effect the other way counts as inactive or inconclusive;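 also: cells exposed to compound for 40 h at 37 °C; nearly all actives have a fitted effect of over 45% in size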); conditions: N2a mouse neuroblastoma cell viability; activity change, negative = cytotoxicity: at 92.2 µM (top of the series)
Procedure, shortened: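 Luminescent ATP signal (CellTiter-Glo, 20 min at room temperature) served as the viability read-out after N2a cells were treated with compounds for 40 hours at 37 °C. Concentration-response data were fitted to the Hill equation for AC50.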

[3] = MultiTox-Fluor Cytotoxicity Assay - LYMP1-002 - Dead Cells (AID 960; active = well fitted curve in the direction sought with a large enough effect; an effect the other way counts as inactive or inconclusive; also: nearly all actives have a fitted effect of over 60% in size); conditions: LYMP1-002 lymphoblastoid cells, dead-cell protease fluorescence; series mostly up to 46.1 µM
Procedure, shortened: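 LYMP1-002 cells 2500/well; 5 hr 37 C pre-incubation; compound 16 hr 37 C; MultiTox-Fluor reagent 60 min RT; dead-cell fluor Ex/Em 485/520. Norm. to DMSO (0%) vs 15 uM tetraoctylammonium bromide (100%); Hill AC50.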

[4] = target: Estrogen receptor (Homo sapiens) (UniProt P03372); test: qHTS assay for small molecule agonists of estrogen receptor alpha signaling (AID 588514); conditions: ER-alpha-UAS-bla HEK293, beta-lactamase ratio, 18 h; series mostly up to 76.8 µM; also: nearly all actives have a fitted effect of over 70% in size
Procedure, shortened: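 Cells were plated at 5000/well, incubated 4 hrs at 37 C, dosed with compound titration series, incubated 18 hrs at 37 C, loaded with CCF4 dye for 2 hrs at RT, then fluorescence was read.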

[5] = target: Bile acid receptor (Homo sapiens) (UniProt Q96RI1); test: qHTS assay for small molecule agonists of farnesoid X receptor signaling (AID 588527); conditions: HEK293T FXR-UAS-bla, beta-lactamase ratio, 16 h; stronger effect = higher value
Procedure, shortened: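 Quantitative HTS used FXR-UAS-bla HEK293T cells with 16 h compound incubation at 37 C. EC50 values came from concentration-response curves normalized to chenodeoxycholic acid.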

[6] = target: Glucocorticoid receptor (Homo sapiens) (UniProt P04150); test: qHTS assay for small molecule agonists of glucocorticoid receptor signaling (AID 588532; active = well fitted curve in the direction sought with a large enough effect in the signal ratio, with a control signal flat; the % refers to the signal ratio); conditions: HeLa MMTV-bla, beta-lactamase ratio, agonist, 18 h; stronger effect = higher value; percent of dexamethasone control, DMSO zero
Procedure, shortened: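 Quantitative HTS using CellSensor MMTV-bla HeLa cells in charcoal/dextran-treated serum; compounds tested up to 92 uM. After 18 h at 37 C, CCF4 dye reported reporter induction.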

[7] = target: Glucocorticoid receptor (Homo sapiens) (UniProt P04150); test: qHTS assay for small molecule antagonists of glucocorticoid receptor signaling (AID 588533; active = well fitted inhibition curve with a large enough effect in the signal ratio, with a control signal flat, not every such curve was filed as active; the % refers to the signal ratio;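 also: cells stimulated with 2 nM dexamethasone as agonist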); conditions: HeLa MMTV-bla, GRE beta-lactamase ratio, antagonist mode, 18 h; series mostly up to 76.8 µM
Procedure, shortened: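 Antagonist-mode qHTS: compound titrations added to GRE-bla HeLa cells, then dexamethasone 2 nM final; 18 h, 37 C. CCF4 FRET fluorescence normalized to dexamethasone and DMSO; IC50 from Hill fit.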

[8] = target: Peroxisome proliferator-activated receptor delta (Homo sapiens) (UniProt Q03181); test: qHTS assay for small molecule agonists of peroxisome proliferator-activated receptor delta signaling (AID 588534); conditions: HEK293T PPARdelta-UAS-bla, beta-lactamase ratio, 18 h; series mostly up to 76.7 µM
Procedure, shortened: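 Fluorescence from CCF4 substrate cleavage by beta-lactamase reporter, read 2 hrs at RT, measured agonist activity. Compounds were tested with 18 hrs exposure at 37 C. Concentration-response data fitted to Hill equation.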

[9] = qHTS assay for small molecule antagonists of peroxisome proliferator-activated receptor delta signaling (AID 588535; active = well fitted inhibition curve with a large enough effect in the signal ratio, with a control signal flat, not every such curve was filed as active; the % refers to the signal ratio;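 as to max response: cells co-treated with a PPAR-delta agonist as stimulator during compound exposure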); conditions: HEK293T PPARd-UAS-bla, beta-lactamase FRET ratio, 18 h; 460 nm channel
Procedure, shortened: (§1)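 HEK293T PPAR-delta-UAS-bla cells, 4000/well, 2% charcoal/dextran FBS; 5 h 37 C; cpd titration; 18 h 37 C; CCF4 2 h RT; FI 460/530 nm; Hill fit → IC50, efficacy.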

[10] = target: Peroxisome proliferator-activated receptor delta (Homo sapiens) (UniProt Q03181); test: as above; conditions: HEK293T PPARd-UAS-bla, beta-lactamase FRET ratio, 18 h; series mostly up to 76.7 µM
Procedure, shortened: as §1

[11] = target: Peroxisome proliferator-activated receptor gamma (Homo sapiens) (UniProt P37231); test: qHTS assay for small molecule agonists of peroxisome proliferator-activated receptor gamma signaling (AID 588536; active = well fitted curve in the direction sought with a large enough effect in the signal ratio, with a control signal flat, not every such curve was filed as active; the % refers to the signal ratio); conditions: HEK293 PPARg-UAS-bla, beta-lactamase ratio, 16 h, percent of rosiglitazone response, DMSO as zero; series mostly up to 76.7 µM
Procedure, shortened: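 HEK293 UAS-bla reporter line, 1% charcoal/dextran FBS; titration, 16 h, 37 C; CCF4 loading 2 h RT; fluorescence 460/530 nm. Normalized to rosiglitazone 2 uM = 100%, DMSO = 0%.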

[12] = target: Peroxisome proliferator-activated receptor gamma (Homo sapiens) (UniProt P37231); test: qHTS assay for small molecule antagonists of peroxisome proliferator-activated receptor gamma signaling (AID 588537; active = well fitted inhibition curve with a large enough effect in the signal ratio, with a control signal flat, not every such curve was filed as active; the % refers to the signal ratio;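 also: reporter cells co-stimulated with 50 nM rosiglitazone agonist during compound treatment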); conditions: HEK293 PPARg-UAS-bla, beta-lactamase ratio, antagonist mode; series mostly up to 76.8 µM
Procedure, shortened: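 Antagonist mode, beta-lactamase reporter in HEK293; charcoal/dextran FBS 1%; 3000 cells/well, 37 C 6-6.5 h; cpd titration + rosiglitazone 50 nM final, 16 h 37 C; CCF4, 2 h RT; 460/530 nm; Hill fit → IC50, efficacy.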

[13] = target: Vitamin D3 receptor (Homo sapiens) (UniProt P11473); test: qHTS assay for small molecule antagonists of vitamin D receptor signaling (AID 588541); conditions: HEK293T VDR-UAS-bla, beta-lactamase ratio, antagonist mode; series mostly up to 76.7 µM;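 also: receptor activated by calcitriol during compound treatment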
Procedure, shortened: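 Antagonist-mode beta-lactamase reporter assay: HEK293T VDR-UAS-bla cells were exposed to titrated compound alongside 1-alpha,25-dihydroxyvitamin D3 at 3 nM final for 16 h. Values were normalized to the 50 nM agonist control and DMSO basal, with IC50 and efficacy from Hill equation fits.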

[14] = target: Vitamin D3 receptor (Homo sapiens) (UniProt P11473); test: qHTS assay for small molecule agonists of vitamin D receptor signaling (AID 588543); conditions: HEK293T VDR-UAS-bla, beta-lactamase ratio, 16 h; series mostly up to 76.8 µM
Procedure, shortened: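 Reporter cells (HEK293T, VDR-UAS-bla) were seeded in medium with 2% charcoal-stripped serum and incubated 5 h, then compounds in concentration series were added for 16 h at 37 °C. Stimulation was scaled between DMSO basal and 50 nM 1α,25-dihydroxyvitamin D3.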

[15] = qHTS assay for small molecule activators of the nuclear factor-kappa B (NF-kB) signaling pathway (AID 651749; active = well fitted activation curve with a large enough effect in the signal ratio; the % refers to the signal ratio); conditions: NF-kB-bla ME-180 cells, beta-lactamase FRET ratio, 16 h; stronger effect = higher value
Procedure, shortened: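 Readout: beta-lactamase reporter driven by an NF-kB response element, detected fluorescently as loss of FRET. Cells were the ME-180 line, treated 16 hr at 37C with pin-transferred compound.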

[16] = Cell Viability - H-4-II-E (AID 543; active = well fitted curve in the direction sought with a large enough effect; an effect the other way counts as inactive or inconclusive; also: nearly all actives have a fitted effect of over 35% in size); conditions: H-4-II-E rat hepatoma viability; series mostly up to 92.2 µM
Procedure, shortened: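 Luminescent ATP signal (CellTiter-Glo) served as the viability read-out, with cytotoxicity seen as a concentration-dependent ATP drop. Cells were treated for 40 hours in complete medium. AC50 values derive from Hill-equation modelling.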

[17] = qHTS assay for small molecule agonists of the antioxidant response element (ARE) signaling pathway (AID 651741; active = well fitted activation curve with a large enough effect in the signal ratio; the % refers to the signal ratio; also: potency is read from the fitted curve at half-maximal effect); conditions: HepG2 ARE-bla reporter, beta-lactamase FRET ratio, 16 h; series mostly up to 96 µM
Procedure, shortened: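 Quantitative HTS in HepG2 cells stably expressing an ARE-beta-lactamase reporter; 16 h compound exposure at 37 C, followed by 2 h room-temperature incubation with LiveBLAzer B/G FRET substrate and fluorescence measurement.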

[18] = qHTS assay for small molecule antagonists of the retinoid-related orphan receptor gamma (ROR-gamma) signaling pathway - cell viability counter screen (AID 720652; active = well fitted curve in the direction sought with a large enough effect in the repeat runs; an effect the other way counts as inactive or inconclusive;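 also: compound exposure lasted 16 hr before ATP read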); conditions: RORgamma reporter cell line viability counter screen; series mostly up to 92.2 µM
Procedure, shortened: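 Luminescence from CellTiter-Glo after 30 min at room temperature reported cellular ATP as the cytotoxicity measure. Cells were the CHO reporter line with doxycycline-induced ROR-gamma expression, exposed to compound for 16 hr at 37 C.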

[19] = target: Mitogen-activated protein kinase 10 (Mus musculus) (UniProt Q61831); test: JNK3 AlphaScreen Assay (AID 530; active = well fitted curve in either direction with a large enough effect, not every such curve was filed as active;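 also: kinase came from lysate of stimulated human HepG2 cells; signal reports phosphorylation of biotinylated GST-cJun 1-79 at Ser73 with 10 µM ATP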); conditions: JNK3 lysate, c-Jun phosphorylation; series mostly up to 57.1 µM
Procedure, shortened: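 Compound titrations were preincubated 15 minutes at room temperature with substrate, antibody and pre-activated JNK3-containing HepG2 lysate. Reactions were started with 10 uM ATP and stopped with EDTA-containing bead buffer for AlphaScreen detection.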

[20] = Cell Viability - Hek293 (AID 427;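 active = compounds whose dose-response curve shows a full or clear partial loss of cell viability, called from curve shape rather than a numeric limit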;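 also: potency is read from the fitted curve at half-maximal effect; cells exposed to compound for 40 hours at 37 °C before reading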); conditions: qHTS
Procedure, shortened: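 AC50 values derive from Hill-modelled concentration-response of ATP-based luminescence, normalized between DMSO-only and 100 uM tamoxifen controls. Cells were exposed in complete culture medium for 40 hr at 37 °C before detection.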

Estrogen receptor (Homo sapiens), sequence (P03372 whole entry, looked up): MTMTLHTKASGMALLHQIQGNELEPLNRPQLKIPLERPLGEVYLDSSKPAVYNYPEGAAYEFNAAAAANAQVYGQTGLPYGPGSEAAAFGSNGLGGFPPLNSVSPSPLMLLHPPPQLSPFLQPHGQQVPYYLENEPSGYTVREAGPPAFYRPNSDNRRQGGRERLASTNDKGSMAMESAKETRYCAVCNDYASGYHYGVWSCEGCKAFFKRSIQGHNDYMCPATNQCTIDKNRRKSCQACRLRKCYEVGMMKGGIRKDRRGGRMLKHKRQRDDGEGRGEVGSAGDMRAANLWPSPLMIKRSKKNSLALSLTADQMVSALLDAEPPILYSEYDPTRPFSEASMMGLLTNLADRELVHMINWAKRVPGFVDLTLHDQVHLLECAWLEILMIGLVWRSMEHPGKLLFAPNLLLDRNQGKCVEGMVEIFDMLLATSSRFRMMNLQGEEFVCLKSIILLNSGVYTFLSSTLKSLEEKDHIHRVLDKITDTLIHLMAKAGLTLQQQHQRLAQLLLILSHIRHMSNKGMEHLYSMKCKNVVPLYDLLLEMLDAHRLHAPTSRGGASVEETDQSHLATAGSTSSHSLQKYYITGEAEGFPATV
Peroxisome proliferator-activated receptor gamma (Homo sapiens), sequence (P37231 whole entry, looked up): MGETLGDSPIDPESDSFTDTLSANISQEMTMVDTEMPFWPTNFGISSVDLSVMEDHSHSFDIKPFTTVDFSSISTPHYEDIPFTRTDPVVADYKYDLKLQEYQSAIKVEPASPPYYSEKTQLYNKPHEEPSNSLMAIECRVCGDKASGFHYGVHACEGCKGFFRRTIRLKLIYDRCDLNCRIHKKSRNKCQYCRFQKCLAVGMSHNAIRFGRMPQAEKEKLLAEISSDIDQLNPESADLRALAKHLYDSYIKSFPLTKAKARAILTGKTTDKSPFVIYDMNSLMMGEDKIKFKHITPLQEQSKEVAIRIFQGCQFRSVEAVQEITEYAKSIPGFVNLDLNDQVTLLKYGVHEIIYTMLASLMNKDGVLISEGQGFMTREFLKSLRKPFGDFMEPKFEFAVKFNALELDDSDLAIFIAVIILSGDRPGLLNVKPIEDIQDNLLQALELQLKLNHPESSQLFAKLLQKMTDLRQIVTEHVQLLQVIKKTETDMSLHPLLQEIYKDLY
Peroxisome proliferator-activated receptor delta (Homo sapiens), sequence (Q03181 whole entry, looked up): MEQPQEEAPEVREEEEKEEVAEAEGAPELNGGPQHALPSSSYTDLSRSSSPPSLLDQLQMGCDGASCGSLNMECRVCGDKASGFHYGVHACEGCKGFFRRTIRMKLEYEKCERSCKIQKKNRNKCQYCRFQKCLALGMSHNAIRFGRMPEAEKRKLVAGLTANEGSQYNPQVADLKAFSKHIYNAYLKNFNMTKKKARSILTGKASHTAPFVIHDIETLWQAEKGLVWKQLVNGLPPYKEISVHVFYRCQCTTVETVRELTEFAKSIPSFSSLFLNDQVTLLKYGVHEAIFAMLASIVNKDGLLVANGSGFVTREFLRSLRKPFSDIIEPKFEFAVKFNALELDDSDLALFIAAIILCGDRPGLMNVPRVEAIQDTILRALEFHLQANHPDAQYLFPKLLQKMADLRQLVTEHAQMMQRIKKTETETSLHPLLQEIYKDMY
Bile acid receptor (Homo sapiens), sequence (Q96RI1 whole entry, looked up): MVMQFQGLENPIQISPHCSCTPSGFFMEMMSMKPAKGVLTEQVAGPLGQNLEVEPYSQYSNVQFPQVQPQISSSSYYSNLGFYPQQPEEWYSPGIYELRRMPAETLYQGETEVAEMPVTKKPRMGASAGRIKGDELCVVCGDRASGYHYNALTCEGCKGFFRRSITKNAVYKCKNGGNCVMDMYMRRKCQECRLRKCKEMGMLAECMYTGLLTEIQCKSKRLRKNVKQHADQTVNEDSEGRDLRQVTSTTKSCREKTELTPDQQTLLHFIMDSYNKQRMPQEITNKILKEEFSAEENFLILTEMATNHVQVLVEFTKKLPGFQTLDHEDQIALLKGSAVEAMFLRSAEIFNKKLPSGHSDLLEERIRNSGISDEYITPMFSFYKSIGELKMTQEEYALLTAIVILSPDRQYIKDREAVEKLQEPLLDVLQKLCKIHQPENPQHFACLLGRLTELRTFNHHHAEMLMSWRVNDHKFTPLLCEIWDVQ
Glucocorticoid receptor (Homo sapiens), sequence (P04150 whole entry, looked up): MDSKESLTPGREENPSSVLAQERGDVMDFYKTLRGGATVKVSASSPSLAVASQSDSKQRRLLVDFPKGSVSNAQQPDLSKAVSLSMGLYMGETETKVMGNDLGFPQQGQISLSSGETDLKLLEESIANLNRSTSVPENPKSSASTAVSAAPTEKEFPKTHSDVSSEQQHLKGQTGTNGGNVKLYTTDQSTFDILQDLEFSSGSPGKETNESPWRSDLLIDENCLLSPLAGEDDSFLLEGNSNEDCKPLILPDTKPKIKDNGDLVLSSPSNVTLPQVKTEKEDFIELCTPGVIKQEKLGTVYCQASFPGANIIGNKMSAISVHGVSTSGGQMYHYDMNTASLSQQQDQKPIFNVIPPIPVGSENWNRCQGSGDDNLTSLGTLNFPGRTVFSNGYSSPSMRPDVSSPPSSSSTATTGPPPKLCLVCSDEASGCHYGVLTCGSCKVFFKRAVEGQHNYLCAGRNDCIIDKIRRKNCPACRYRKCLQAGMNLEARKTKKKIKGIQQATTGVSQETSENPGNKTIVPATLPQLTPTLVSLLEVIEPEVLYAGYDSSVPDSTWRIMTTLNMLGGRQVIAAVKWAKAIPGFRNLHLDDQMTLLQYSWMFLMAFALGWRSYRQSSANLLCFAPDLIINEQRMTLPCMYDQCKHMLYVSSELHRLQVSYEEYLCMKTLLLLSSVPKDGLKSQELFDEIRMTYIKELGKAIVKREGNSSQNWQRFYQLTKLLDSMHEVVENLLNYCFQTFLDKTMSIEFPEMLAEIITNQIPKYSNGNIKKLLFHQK
Vitamin D3 receptor (Homo sapiens), sequence (P11473 whole entry, looked up): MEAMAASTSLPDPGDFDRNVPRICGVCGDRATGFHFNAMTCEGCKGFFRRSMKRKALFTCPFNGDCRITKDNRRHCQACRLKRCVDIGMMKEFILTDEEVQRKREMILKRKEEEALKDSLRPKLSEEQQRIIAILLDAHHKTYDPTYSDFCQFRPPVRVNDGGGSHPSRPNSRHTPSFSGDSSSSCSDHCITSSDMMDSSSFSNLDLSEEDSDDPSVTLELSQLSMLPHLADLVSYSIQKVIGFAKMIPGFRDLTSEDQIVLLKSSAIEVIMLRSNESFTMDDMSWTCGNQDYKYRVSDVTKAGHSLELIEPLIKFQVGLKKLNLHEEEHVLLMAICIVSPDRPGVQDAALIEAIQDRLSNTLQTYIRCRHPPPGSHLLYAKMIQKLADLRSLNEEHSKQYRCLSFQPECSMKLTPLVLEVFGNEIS

SMILES | Potency [1] | Potency [2] | Potency [3] | Potency [4] | activation [5] | activation [6] | outcome [7] | outcome [8] | max response [9] | outcome [10] | outcome [11] | Potency [12] | outcome [13] | outcome [14] | activation [15] | Potency [16] | Potency [17] | Potency [18] | Potency [19] | Potency [20]
O=[N+]([O-])c1ccccc1CCl | > 92 µM (inactive) | inactive | inactive | inactive | -1.64% (inactive) | 1.82% (inactive) | inactive | inactive | -16.6% | inactive | inactive | inactive | inactive | inactive | 0.905% (inactive) |  |  |  |  | 
ClCCCCl |  | inactive | inactive |  | 1.98% (inactive) | -8% (inactive) |  | inactive | 23.7% | inactive | inactive |  | inactive | inactive | 0.207% (inactive) | inactive | inactive | inactive |  | 
C=C(Cl)CSC(=S)N(CC)CC | > 92 µM (inactive) | inactive | inactive |  | 1.19% (inactive) |  |  | inactive | -17.2% | inactive | inactive | inactive | inactive | inactive |  | inactive |  | inactive |  | 
Cc1ccc(N)cc1C |  | inactive | inactive | inactive | 1.96% (inactive) |  |  |  | 3.44% | inactive | inactive |  | inactive | inactive | 0.0731% (inactive) | inactive |  | inactive | inactive | 
CN(C)c1ccc(N(C)C)cc1 | > 92 µM (inactive) |  | inactive | inactive |  | 1.15% (inactive) | inactive |  |  |  |  | inactive |  |  |  |  | 42.2 µM (active) |  | inactive | > 92 µM (inactive)
CCOC(=O)CBr | > 92 µM (inactive) |  | inactive |  | 0.321% (inactive) |  | inactive | inactive | -11.7% | inactive | inactive |  | inactive | inactive | -0.133% (inactive) | inactive | inactive | inactive |  | 
CN1CSC(=S)N(C)C1 | > 92 µM (inactive) | inactive | inactive | inactive | 0.811% (inactive) and -0.41% (inactive) | 6.16% (inactive) | inactive | inactive |  |  | inactive | inactive | inactive | inactive | -0.197% (inactive) and -1.34% (inactive) |  | 42.2 µM (active) and 27.3 µM (active) |  |  | 
C(CCOCC1CO1)COCC1CO1 (stereo not given) | > 92 µM (inactive) |  | inactive | inactive | -2.57% (inactive) | -0.372% (inactive) | inactive |  | -10% | inactive |  |  | inactive | inactive | 0.765% (inactive) | inactive | 66.8 µM (active) | inactive |  | > 92 µM (inactive)
O=[N+]([O-])/C=C/c1ccccc1 |  |  | inactive |  | 2.07% (inactive) | -1.34% (inactive) | inactive | inactive | 20.9% | inactive | inactive | inactive |  | inactive |  |  |  |  | inactive | 
N#CC(Cl)(Cl)Cl | > 92 µM (inactive) | inactive |  | inactive | -1.65% (inactive) | 5.98% (inactive) | inactive | inactive |  |  |  |  |  |  | -0.633% (inactive) | inactive | inactive | inactive | inactive | > 92 µM (inactive)
CC(C)(C)OOC(=O)c1ccccc1 | > 92 µM (inactive) |  | inactive |  |  | 1.21% (inactive) and -1.74% (inactive) | inactive | inactive | -0.545% | inactive | inactive |  | inactive | inactive | 0.502% (inactive) and 3.48% (inactive) | inactive | inactive | inactive | inactive | 
COC(C)(C)C | > 92 µM (inactive) | inactive | inactive |  |  |  |  |  | -16.9% | inactive |  |  |  | inactive | 1.85% (inactive) | inactive | inactive |  | inactive | > 92 µM (inactive)
Cc1cc(Cl)ccc1O |  | inactive | inactive |  | -2.04% (inactive) | 0.519% (inactive) |  | inactive |  |  | inactive | inactive | inactive | inactive | 0.374% (inactive) | inactive |  | inactive | inactive | 

— PubChem BioAssay (NCATS)
